Source: PubChem BioAssay (Tox21)
Inconclusive results are not listed. Calls of active or inactive are those of the source. Calls follow the shape of the dose curve; as a rule, active = well fitted curve in the direction sought with a large enough effect in the repeat runs; inconclusive = weak or mixed curves; inactive = no such curve, though single readings can be large; an effect the other way counts as inactive or inconclusive.

Key:
[1] = qHTS RealTime-Glo MT Cell Viability Assay in HEK293 cells - 0 hour (AID 1224880); conditions: RealTime-Glo luminescence; series mostly up to 76.8 µM; also: nearly all actives have a fitted effect of over 45% in size; also: potency is read from the fitted curve at half-maximal effect
Method in brief: (§1)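 600 HEK293 cells per well, dispensed already mixed with RealTime-Glo MT reagents. Compound dosing came 5 h later. The same wells were read for luminescence at 0, 8, 16, 24, 32 and 40 h of exposure at 37 C.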

[2] = A CellTox Green Cytotoxicity Assay to monitor cytotoxicity in HEK293 cells - 32 hour (AID 1224881); conditions: CellTox Green fluorescence; series mostly up to 76.8 µM; also: nearly all actives have a fitted effect of over 40% in size; also: potency is read from the fitted curve at half-maximal effect
Method in brief: (§2)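 Dead-cell fluorescence measured kinetically: asymmetric cyanine dye, HEK293, 600 cells/well, 5 h settle, 23 nL cpd/DMSO, 37 C, reads 0–40 h every 8 h.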

[3] = A CellTox Green Cytotoxicity Assay to monitor cytotoxicity in HepG2 cells - 0 hour (AID 1224882); conditions: CellTox Green fluorescence; series mostly up to 76.8 µM; also: nearly all actives have a fitted effect of over 35% in size
Method in brief: (§3)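 First, HepG2 cells (600/well) mixed with reagent were plated; second, after 5 h at 37 C they received compounds via pintool; third, fluorescence was measured at 0 h through 40 h at 8 h intervals.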

[4] = A CellTox Green Cytotoxicity Assay to monitor cytotoxicity in HepG2 cells - 32 hour (AID 1224883); conditions: CellTox Green fluorescence; series mostly up to 76.8 µM; also: nearly all actives have a fitted effect of over 50% in size; also: potency is read from the fitted curve at half-maximal effect
Method in brief: as §3

[5] = A CellTox Green Cytotoxicity Assay to monitor cytotoxicity in HEK293 cells - 8 hour (AID 1224884); conditions: CellTox Green fluorescence; series mostly up to 76.8 µM; also: nearly all actives have a fitted effect of over 35% in size
Method in brief: as §2

[6] = qHTS RealTime-Glo MT Cell Viability Assay in HepG2 cells - 16 hour (AID 1224885); conditions: RealTime-Glo luminescence; series mostly up to 76.8 µM; also: nearly all actives have a fitted effect of over 50% in size
Method in brief: (§4)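 Cell number in HepG2 cultures estimated from NanoLuc luminescence generated by metabolic reduction of a prosubstrate by living cells. The homogeneous, nonlytic format allowed repeated reads at 0, 8, 16, 24, 32 and 40 h of compound exposure.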

[7] = qHTS RealTime-Glo MT Cell Viability Assay in HEK293 cells - 8 hour (AID 1224887); conditions: RealTime-Glo luminescence; series mostly up to 76.8 µM; also: nearly all actives have a fitted effect of over 50% in size; also: potency is read from the fitted curve at half-maximal effect
Method in brief: as §1

[8] = A CellTox Green Cytotoxicity Assay to monitor cytotoxicity in HEK293 cells - 16 hour (AID 1224888); conditions: CellTox Green fluorescence; series mostly up to 76.8 µM; also: nearly all actives have a fitted effect of over 35% in size
Method in brief: as §2

[9] = qHTS RealTime-Glo MT Cell Viability Assay in HepG2 cells - 0 hour (AID 1224889); conditions: RealTime-Glo luminescence; series mostly up to 76.8 µM; also: nearly all actives have a fitted effect of over 50% in size
Method in brief: as §4

[10] = qHTS RealTime-Glo MT Cell Viability Assay in HEK293 cells - 24 hour (AID 1224886); conditions: RealTime-Glo luminescence; series mostly up to 76.8 µM; also: nearly all actives have a fitted effect of over 50% in size; also: potency is read from the fitted curve at half-maximal effect
Method in brief: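 Homogeneous bioluminescent viability format in HEK293 cells (600 cells/well). Following 5 h at 37 C/5% CO2, 23 nL compound was pintooled; the signal was measured repeatedly during 40 h incubation.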

Measured: Potency

O=C1c2ccccc2C(=O)c2c(O)c(O)cc(O)c21
inactive: [1] | [2] | [3] | [4] | [5] | [6] | [7] | [8] | [9]

CCOC(=O)OC(C)OC(=O)[C@@H]1N2C(=O)[C@@H](NC(=O)[C@H](N)c3ccccc3)[C@H]2SC1(C)C (stereo partly specified)
inactive: [1] | [2] | [3] | [4] | [6] | [7] | [8] | [9]

CC(C)=CC(=O)C=C(C)C
inactive: [1] | [2] | [3] | [4] | [6] | [10] | [7] | [8]

Oc1c(I)cc(I)c2cccnc12
inactive: [1] | [2] | [3] | [4] | [6] | [7] | [8] | [9]

Cc1ccc(Cl)c(Nc2ccccc2C(=O)O)c1Cl
inactive: [1] | [2] | [3] | [4] | [6] | [10] | [7]

CC(C)C=O
inactive: [1] | [2] | [3] | [4] | [6] | [7] | [8] | [9]

COC(=O)CS
inactive: [1] | [2] | [3] | [4] | [6] | [10] | [7] | [8] | [9]

CCC(C)COC(=O)CC(C)C (stereo unspecified)
inactive: [1] | [2] | [3] | [6] | [10] | [7] | [9]
active: [4] 54.9 µM

CC(C)Nc1cccnc1N1CCN(C(=O)c2cc3cc(NS(C)(=O)=O)ccc3[nH]2)CC1
active: [1] 9.52 µM
inactive: [2] | [3] | [4] | [6] | [7] | [8]

CCCCCCCCCCC(=O)O
inactive: [1] | [2] | [3] | [4] | [5] | [6] | [7] | [9]

C=CC(=O)OCC1CC2CC1C1CCC(COC(=O)C=C)C21 (stereo unspecified)
active: [2] 49 µM | [4] 43.6 µM
inactive: [1] | [3] | [5] | [7] | [9]

NCCNCCO
inactive: [1] | [2] | [3] | [4] | [6] | [10] | [7] | [8] | [9]

OC1(c2ccccc2)CCNCC1
inactive: [1] | [2] | [3] | [4] | [6] | [7] | [8] | [9]

CN1CC(=O)N2[C@H](c3ccc4c(c3)OCO4)c3[nH]c4ccccc4c3C[C@@H]2C1=O
inactive: [1] | [2] | [3] | [4] | [6] | [7] | [8] | [9]

CCCCCC#CC(=O)OC
inactive: [1] | [2] | [3] | [4] | [6] | [7] | [8] | [9]

CC(=O)Oc1ccc([N+](=O)[O-])cc1CCl
inactive: [1] | [2] | [3] | [4] | [6] | [9]

O=C(CCCN1CC=C(n2c(=O)[nH]c3ccccc32)CC1)c1ccc(F)cc1
inactive: [1] | [2] | [3] | [4] | [6] | [8]
active: [10] 10.7 µM | [7] 16.9 µM

O=c1c(O)c(-c2ccc(O)cc2)oc2cc(O)cc(O)c12
inactive: [1] | [2] | [3] | [4] | [5] | [6] | [9]

C=C1C[C@@]23CC[C@H]4[C@@](C)(CCC[C@@]4(C)C(=O)O[C@@H]4O[C@H](CO)[C@@H](O)[C@H](O)[C@H]4O)[C@@H]2CC[C@]1(O[C@@H]1O[C@H](CO)[C@@H](O)[C@H](O[C@@H]2O[C@H](CO)[C@@H](O)[C@H](O)[C@H]2O)[C@H]1O[C@@H]1O[C@H](CO)[C@@H](O)[C@H](O)[C@H]1O)C3
inactive: [1] | [2] | [3] | [4] | [5] | [6] | [7] | [9]

O=C1C(=O)c2ccccc2C(O)=C1C1CCC(c2ccc(Cl)cc2)CC1 (stereo unspecified)
active: [1] 7.56 µM
inactive: [2] | [3] | [4] | [6] | [10] | [7] | [8]

COc1cc(Nc2c(C#N)cnc3cc(OCCCN4CCN(C)CC4)c(OC)cc23)c(Cl)cc1Cl
inactive: [1] | [3] | [5] | [8]
active: [2] 21.3 µM | [4] 9.52 µM | [10] 9.52 µM | [7] 23.9 µM

CC(=O)[C@H]1[C@H](C#N)C[C@H]2[C@@H]3CC=C4C[C@@H](O)CC[C@]4(C)[C@H]3CC[C@@]21C
inactive: [1] | [2] | [3] | [4] | [6] | [7]
